# The whole screen tested about 140,000 compounds, of which about 1,700 (1.2%) were called active. The entries come from a sample that favours actives as a whole. Unmarked numbers belong to inactive results.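 Rule for the calls: active = viability at or below a set limit, 4 SD under the median of all tested compounds (cut at about 3.7% in these data); inactive = the rest.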
# Experiment: viability loss in PTEN-deleted colon tumor cells – cell-based, HCT116, CellTiter-Glo, primary screen (AID 827);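 note: PTEN knockout HCT116 line with beta catenin targeted HCT116 as companion control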
# Conditions: HCT116 PTEN-null viability, 60 h, at 10 µM, stronger effect = lower value
row,SMILES,viability
1,CN(C)c1ccc(/C=C2\CC3C4CC=C5CC(O)CCC5(C)C4CCC3(C)C2=O)cc1 (stereo not given),2.86% (active)
2,CN(C)CC1CCCCC1OC(=O)c1ccc(Cl)c(Cl)c1 (stereo not given),82.2%
3,CCCCC(=O)N/N=C/c1c(O)n(CC)c(=S)n(CC)c1=O,11.8%
4,O=c1[nH]c(=S)n(C2CC2)c(O)c1/C=N/N1CCOCC1,95.3%
5,Cc1cccc(-n2c(O)c(/C=N/N3CCOCC3)c(=O)[nH]c2=S)c1,108%

# Source: PubChem BioAssay AID827 (SRMLSC, 2007)
